BAZ2B inh – inhibitors of human BAZ2B bromodomain; Q9UIF8; AlphaScreen BAZ2B-H3K14Ac peptide displacement; Potency, µM (highest dose often 114 µM), without a hit: at the top dose activity change, negative = inhibition, usual class: inhibitors; 360,000 tested, 4.4% active; further: on the % scale 0 is the no-effect control and ±100 the full control effect; nearly all actives have a fitted effect of over 60% in size
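Multi-concentration screen (max 110 uM) measuring displacement of acetylated histone H3 peptide from BAZ2B by AlphaScreen, using 50 nM protein, 50 nM peptide and 10 ug/mL streptavidin donor plus Ni-chelate acceptor beads.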
JMJD2A Tudor – JMJD2A Tudor domain (human) inhibition; 390,000 tested, 4.4% active; AlphaScreen JMJD2A-Tudor / H3K4me3 peptide binding; O75164; Potency, µM (highest dose often 114 µM), inactives show at the highest dose activity change, negative = inhibition, usual class: inhibitors; further: on the % scale 0 is the no-effect control and ±100 the full control effect; nearly all actives have a fitted effect of over 50% in size
GLS inh – blocks human kidney-isoform glutaminase activity; O94925; 410,000 tested, 0.21% active; Potency, µM (series often up to 45.5 µM), for the others: at the top dose activity change, negative = inhibition, most hits filed as inhibitors; GLS enzymatic activity, qHTS titration; further: on the % scale 0 is the no-effect control and ±100 the full control effect
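Coupled fluorescence readout: glutamate oxidase/HRP/Amplex Red detect glutamate formed by hKGA from L-glutamine (1 mM solution added). Buffer 45 mM KH2PO4 pH 8.2, 0.02% Tween-20; reads at t0 and 30 min RT.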
L3MBTL1 block – blocks human L3MBTL1 | Q9Y468 | AlphaScreen L3MBTL1–H3K9me1 peptide binding | Potency, µM (doses to about 57.1 µM), for the others: top-dose activity, negative = inhibition, hits mostly inhibitors | 230,000 tested, 0.66% active; further: on the % scale 0 is the no-effect control and ±100 the full control effect; nearly all actives have a fitted effect of over 60% in size
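Displacement of a biotinylated histone H3(1-15) peptide monomethylated at Lys9 (75 nM) from L3MBTL1 (50 nM) was measured by AlphaScreen after a 30 min room-temperature compound incubation; cefsulodin titration served as intraplate control.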
HP1b chromo inh – inhibitors of HP1-beta chromodomain binding to methylated histone tails; P83916; AlphaScreen HP1-beta / biotin-H3K9me3 peptide binding; Potency, µM (doses to about 114 µM), for inactives: at the highest dose activity change, negative = inhibition, most hits filed as inhibitors; 390,000 tested, 0.56% active; AID 540317; further: nearly all actives have a fitted effect of over 70% in size
Target sequence (P83916 whole entry, looked up): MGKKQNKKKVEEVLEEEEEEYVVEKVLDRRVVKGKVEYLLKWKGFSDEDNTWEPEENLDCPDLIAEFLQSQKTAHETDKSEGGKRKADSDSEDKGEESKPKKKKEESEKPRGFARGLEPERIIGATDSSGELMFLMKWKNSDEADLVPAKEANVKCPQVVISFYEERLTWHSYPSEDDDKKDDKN
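AlphaScreen: HP1-beta (50 nM) preformed 30 min with biotin-H3(1-18)K9me3 peptide (50 nM) in PBS pH 7.4, 0.01% Tween-20. Compound added for 30 min at RT, then streptavidin donor/nickel chelate acceptor beads (10 ug/mL) for 30 min.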
G9a inh – inhibitors of human histone lysine methyltransferase G9a; Q96KQ7; G9a H3K9 monomethylation, AlphaScreen, 2 h; Potency, µM (series often up to 102 µM), inactives show top-dose activity, negative = inhibition, most hits filed as inhibitors; 350,000 tested, 8.8% active; further: on the % scale 0 is the no-effect control and ±100 the full control effect; nearly all actives have a fitted effect of over 75% in size
Target sequence (Q96KQ7 913-1193 limits assumed): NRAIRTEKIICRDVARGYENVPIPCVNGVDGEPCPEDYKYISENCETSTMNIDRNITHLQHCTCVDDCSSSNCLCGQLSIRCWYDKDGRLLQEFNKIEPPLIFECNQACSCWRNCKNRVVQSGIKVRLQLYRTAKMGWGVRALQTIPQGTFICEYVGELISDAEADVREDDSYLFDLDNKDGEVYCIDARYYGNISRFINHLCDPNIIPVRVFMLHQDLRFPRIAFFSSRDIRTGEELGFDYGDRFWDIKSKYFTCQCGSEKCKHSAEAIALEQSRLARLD
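Step 1: enzyme (final 20 nM) with compound, 15 min RT. Step 2: substrate peptide 500 nM and SAM 20 uM, 2 h RT. Step 3: anti-H3K9me1 antibody and AlphaScreen beads, 10 min, then plate read.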
Active calls of the source: *; ? = inconclusive; . = not tested or not shown; ! = not active in a repeat; [ ] = remark or other dose. In the library only some 10% were active in any assay of this set; here they are far more common. The call rests on the fitted dose curve; in most records, active means well fitted curve in the direction sought with a large enough effect; inconclusive means small, poorly fitted or top-dose-only effect, or another doubt; inactive means no such curve, though single readings can be large; an effect the other way counts as inactive or inconclusive. Potency means the concentration at half of the fitted maximal effect.

SMILES	BAZ2B inh	JMJD2A Tudor	GLS inh	L3MBTL1 block	HP1b chromo inh	G9a inh
COc1cccc(C(=O)Nc2nnc(-c3cccs3)o2)c1	?	-12.8%	18.3%	6.5%	50.2%	-4.4%
CCC(C(=O)C(C)C(O)C(C)CCc1ccc(C)c(O)c1C(=O)O)C1OC(CC)(C2CC[C@@](O)(CC)C(C)O2)CC1C (stereo not given in full)	.	.	-23.2%	.	.	-3.5%[2.33 µM]
Cc1ccc(C(=O)Nc2ccc(N3CCOCC3)nc2N2CCOCC2)cc1	-1.4%	-7.8%	1.12µM*	-3.8%	18.7%	4.4%
Cc1ccc(C(=O)N2c3ccc(F)cc3CCC2C)o1 (stereo not given)	1.9%	-12.5%	14.3%	1.4%	34.1%	-7.8%[59 µM]
CC(Nc1ccc(-c2nc(-c3ccccn3)no2)cc1[N+](=O)[O-])c1ccccc1 (stereo not given)	-5.1%	-19.9%	2.9%	.	32.0%	-5.7%[59 µM]
CCN(CC)CCCNC1=C(Cl)C(=O)c2ccccc2C1=O	-25.7%	-30.1%	0.0%	-25.1%	-15.2%	?
COc1ccc(S(=O)(=O)N2CCN(Cc3cccc(OC)c3)CC2)cc1	5.5%	-3.7%	1.2%	-2.7%	45.0%	8.7%
CCN(CC)c1ccc(CN(C(=O)c2cc(OC)c(OC)c(OC)c2)C2CCS(=O)(=O)C2)cc1 (stereo not given)	?	?	26.9%	-5.5%	-4.8%	35.5µM*
CN(C)C(=O)CSc1nnc([C@H](Cc2ccccc2)NC(=O)OC(C)(C)C)o1	-0.2%	-6.2%	1.7%	-0.3%	-9.5%	39.8µM*
O=C1C=CC(=O)c2c(O)c(N3CCN(CCO)CC3)c(Cl)c(O)c21	.	50.1µM*	?	.	?	.
COc1ccc(CNC(=O)C2=CCN(S(=O)(=O)c3ccc(C)cc3)CC2)cc1	4.7%	-7.9%	0.4%	.	23.9%	44.7µM*
CCOC(=O)[C@H](CCc1ccccc1)N[C@@H](C)C(=O)N1CCC[C@H]1C(=O)O	-6.5%	50.1µM*!	0.8%	8.3%	23.4%	-15.0%
Nc1c(C(=O)N/N=C/c2ccc(F)cc2)oc2nc(-c3ccccc3)cc(-c3ccco3)c12	-22.4%	-32.4%	-7.3%	-17.8%	13.4%	28.2µM*
Cc1cc2c(s1)c1cnn(Cc3cccc(Cn4ncc5c6sc(C)cc6n(C)c5c4=O)c3F)c(=O)c1n2C	.	-21.2%	.	.	.	.
Cc1cc2ccccn2c1C(=O)c1ccc(Cl)c([N+](=O)[O-])c1	11.2µM*	?	9.4%	-16.2%	?	-31.4%
CCOc1ccc(NC(=O)CCS(=O)(=O)c2cccc3nonc23)cc1	-9.6%	-3.4%	-10.7%	.	24.8%	-7.3%[59 µM]
CCn1c2ccccc2c2cc(CN3CCN(Cc4cc(OC)ccc4O)CC3)ccc21	20µM*	1µM*	-6.2%	-28.4%	?	10µM*
CC(=O)N1CCC2(CCN(Cc3ccncc3)CC2)CC1	.	.	.	.	.	6.2%[12.7 µM]
Cc1ccc(CNC(=O)CCS(=O)(=O)c2ccc3c(c2)CC(C)N3C(=O)C2CC2)cc1 (stereo not given)	-12.6%[57.1 µM]	-0.7%	3.9%	.	23.7%	11.8%
CCCNC(=S)N1CCC(NC(=O)C2CCCCC2)CC1	2.1%	22.4µM*	2.0%	-5.1%	?	7.1%[12.7 µM]
O=C1CSC(c2ccc([N+](=O)[O-])cc2)N1CCN1CCCCC1 (stereo not given)	?	-7.3%	0.8%	-30.6%	12.0%	-28.4%
CC1=NOC(=O)/C1=C/c1ccc(O)c(Br)c1	56.2µM*	-22.7%	-12.6%	.	1.8%	44.7µM*
COc1cccc(C(=O)N(C)c2nnc(-c3ccncc3)s2)c1	0.7%	-12.8%	0.6%	1.9%	29.7%	79.4µM*
CC(=O)O/C(=C\c1cn(C(C)=O)c2ccccc12)C(=O)O	?	-0.7%	?	.	31.4%	35.5µM*
Cc1ccc(N=Cc2ccc(O)cc2O)cc1F	-35.1%	-20.7%	17.0%	-4.7%[11.4 µM]	18.3%	10µM*
SMILES	BAZ2B inh	JMJD2A Tudor	GLS inh	L3MBTL1 block	HP1b chromo inh	G9a inh
CC(C)(C)c1nn(-c2ccccc2)c2[nH]c(=O)c(CNCc3ccco3)cc12	-0.5%	-19.8%[11.4 µM]	-4.5%	-5.3%	27.8%	-31.7%
COc1ccccc1C(=O)Nc1ccc(C(=O)OCc2cc(=O)n3c4c(sc3n2)CCCC4)cc1	?	?	-12.2%	.	32.8%	-1.3%[59 µM]
CCOc1ccc(C(c2c(O)cc(C)n(CCOC)c2=O)N2CCN(c3ccccc3)CC2)cc1 (stereo not given)	1.4%	?	2.0%	.	10.9%[57 µM]	?
CC(=O)c1ccccc1NS(=O)(=O)c1cc2c(cc1C)NC(=O)CO2	6.2%	1.0%	-0.3%	.	28.7%[57 µM]	-2.4%[59 µM]
COc1cccc(NC(=O)CSc2nnc(Cc3cccs3)n2-c2ccc(C)cc2)c1	-3.5%	-23.7%	-3.1%	.	3.0%	-36.8%[59 µM]
C/C=C/c1ccc(OCCN2CCc3ccccc3C2)c(OC)c1	?	0.891µM*	13.2%	-0.7%	?	44.7µM*
COc1ccc(C2NC(=O)N(C)C3=C2C(=O)N(c2ccc(C)cc2)C3)cc1 (stereo not given)	-11.8%	-6.3%	1.0%	.	18.4%	1.6%[59 µM]
CCN(CC)C(=O)c1sc(NC(=O)c2ccncc2)c(C(=O)OC)c1C	10.0%	-7.1%	1.3%	4.5%	-7.8%	?
O=C1NCCCC2c3c(cc(Br)c(O)c3Br)OC12N1CCOCC1 (stereo not given)	.	?	-13.0%	14.4%	-29.8%	?
Cc1cc2ccccn2c1C(=O)c1ccc([N+](=O)[O-])o1	10µM*	?	3.2%	-7.2%	-11.3%	?
O=C(NC(=S)N(Cc1ccccc1)c1ccccn1)C1CC1	2.2%	-2.1%	8.4%	3.9%	13.1%	14.1µM*
COc1ccc(N2CCN(C(=O)c3cc(-c4ccc(C)c(F)c4)on3)CC2)cc1	7.7%	-19.5%	10.3%	.	21.3%	17.4%[59 µM]
CCOc1ccc(NC(=O)CSc2cn(CC(=O)N3CCCCCC3)c3ccccc23)cc1	-18.5%	-13.6%	-1.8%	.	23.8%	-33.6%[59 µM]
Cc1cc(C)c2c(CC(=O)Nc3cc(C(F)(F)F)ccc3Cl)coc2c1	2.2%	-28.1%	-1.0%	.	26.8%	5.8%[59 µM]
CN(C(=O)CO)c1c(I)c(C(=O)NCC(O)CO)c(I)c(C(=O)NCC(O)CO)c1I (stereo not given)	.	.	-6.0%	.	.	.
CCOCCOC(=O)C1=C(C)Nc2ccc(C)cc2S1	?	14.1µM*	9.5%	-0.2%	-42.8%	15.8µM*
Cc1oc(-c2cccc(Br)c2)nc1CN1CCC(C(=O)NCc2ccccc2)CC1	?	4.6%	2.0%	.	12.0%	-1.9%[59 µM]

Screening data from PubChem BioAssay.
